Screens as filed in PubChem.
MazEF act: activators of E. coli MazEF toxin-antitoxin RNase, primary screen, biochemical, fluorescence, uHTS | activation, % at 20 µM | Endoribonuclease toxin MazF (Escherichia coli (strain K12)), P0AE70 | AID 504720, 2011 | hit rate 0.32% among 350,000 | FAM/BHQ RNA-DNA oligo cleavage fluorescence, 5 h; in the data active = activation above about 50%
Target sequence (P0AE70 whole entry, looked up): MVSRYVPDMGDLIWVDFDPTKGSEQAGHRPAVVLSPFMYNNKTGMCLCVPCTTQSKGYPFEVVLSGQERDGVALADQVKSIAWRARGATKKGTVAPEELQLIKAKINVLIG
BoNT F protease: BoNT/F light chain protease inhibitors, primary screen, biochemical, flow cytometry, MLPCN library. hit rate 0.22% among 360,000. Botulinum neurotoxin type F light chain protease (Clostridium botulinum). inhibition, % at 10 µM. Multiplex microsphere protease cleavage assay; in the data active = inhibition above about 35%, passing the limit was not always enough; inconclusive = no clear call, values can overlap the other calls; note: plate controls were buffer without enzyme for full effect and enzyme alone for no effect
PriA SSB inh: inhibitors of Klebsiella pneumoniae PriA binding to SSB C-terminal tail, primary screen, biochemical, AlphaScreen; PriA–SSB C-terminal tail interaction (Klebsiella pneumoniae); AlphaScreen SSBct-PriA binding, biotinylated peptide; inhibition, % at 33 µM; hit rate 0.6% among 430,000; AID 1272365, 2023; in the data active = inhibition mostly above about 37%, no sharp cut-off; inactive = mostly below about 20%;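 note: plate controls were negative control peptide for no effect and reference peptide for full effect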
Bead autofluor: counter-screen for toxin protease inhibitors: compound fluorescence | compound autofluorescence counterscreen, microsphere flow cytometry; stronger effect = higher value | fluorescence intensity (concentration not given with the values) | hit rate 3.1% among 360,000; in the data active = fluorescence intensity above about 16000; inconclusive = no clear call, values can overlap the other calls
BoNT-A LC inh2: BoNT/A light chain protease inhibitors, primary screen, biochemical, flow cytometry, MLPCN library. hit rate 0.17% among 360,000. inhibition, % at 10 µM. Botulinum neurotoxin type A light chain protease (Clostridium botulinum A str. ATCC 3502). AID 588499, 2011. multiplex microsphere protease substrate cleavage; note: plate controls were buffer without enzyme for full effect and enzyme alone for no effect
Anthrax LF prot: Bacillus anthracis LF protease inhibitors, primary screen, biochemical, multiplex microsphere, MLPCN library; multiplex microsphere protease cleavage assay; inhibition, % at 10 µM; Lethal factor (Bacillus anthracis), P15917; AID 588501, 2011; hit rate 0.12% among 360,000; note: plate controls were buffer without enzyme for full effect and enzyme alone for no effect
Active calls of the source: *; i = inactive; ? = inconclusive; nt = no result given. In the library only some 3.3% were active in any assay of this set; here they are far more common. Cut-off read from the data, not from the text of the source, unless noted: active = inhibition above about 30%; inconclusive = no clear call, values can overlap the other calls; inactive = below that.

SMILES	MazEF act	BoNT F protease	PriA SSB inh	Bead autofluor	BoNT-A LC inh2	Anthrax LF prot
NC(=O)Cc1ccc(NC(=O)Cc2cccs2)cc1	nt	nt	-10	nt	nt	nt
COc1ccc(-n2c(SC)nc(O)c(Cc3ccccc3)c2=O)cc1	5	-2	0	22787*	?	0
COc1ccccc1OCCCn1c(=O)oc2ccccc21	-1	2	-14	4383	1	-1
O=S(=O)(NCCC(O)c1cccs1)c1ccc2c(c1)OCCO2 (configuration not stated)	nt	nt	-16	nt	nt	nt
CCc1c(C)c2ccc(O)c(CN(C)C)c2oc1=O	5	1	-7	22113*	2	0
COc1ccc(OC)c(C2=NOC(C(=O)Nc3cccc(C(C)=O)c3)C2)c1 (configuration not stated)	0	2	-2	23110*	0	0
COC(=O)c1ccc(C(=O)OC)nc1	-3	35*	-2	4086	1	-5
Cc1ccc(CC(=O)NCc2ccc(Cl)cc2)cc1	1	-2	-1	2569	0	0
O=C(CC=NOCc1ccc(Cl)cc1Cl)c1ccc(Cl)cc1	nt	nt	-14	nt	nt	nt
N#CC(C#N)=C1C=C2C=C(N3CCCCCC3)CCC2CC1 (configuration not stated)	-680	177*	-49	97979*	48*	84*
Cc1cc(N(CN2CCCC2=O)C(=O)c2ccc(OC(C)C)cc2)no1	3	-24	-3	4922	-6	-6
CCCN1CCCc2cc(CCNS(=O)(=O)c3cc(OC)ccc3OC)ccc21	nt	nt	43*	nt	nt	nt
Cc1nc2ccccn2c1C(=O)NC[C@](C)(O)c1ccc2c(c1)OCO2	nt	nt	-9	nt	nt	nt
Cc1oc(-c2ccccc2F)nc1CN1CCC(C(=O)NC2CC2)CC1	-2	4	-11	20198*	1	-2
COc1ccccc1NC(=O)CSc1nnc(-c2ccccn2)n1Cc1ccco1	-8	-2	63*	5786	0	-5
COc1cc(C(=O)Nc2cc(-c3ccccc3)[nH]n2)cc(OC)c1OC	0	1	1	20197*	?	-15
Cc1nc2oc3c(NCc4ccccc4)ncnc3c2c2c1COC(C)(C)C2	-10	-13	-4	9519	-3	-10
O=C1O[C@H](C(=O)Nc2ccc(Br)cc2)Cc2ccccc21	nt	nt	-8	nt	nt	nt
O=S(=O)(Nc1c(S(=O)(=O)c2ccccc2)c2nc3ccccc3nc2n1C1CCCCC1)c1ccccc1	4	8	73*	7728	3	0
CC(=O)Nc1ccc(C2=Nc3nc(CCCO)nn3[C@H](c3ccc(Cl)cc3Cl)C2)cc1	nt	nt	-4	nt	nt	nt
COc1ccc(N(Cc2cc3cccc(C)c3[nH]c2=O)S(C)(=O)=O)cc1	0	-5	-6	24150*	-2	-1
COc1ccc(Cl)cc1NC(=O)CSc1ccc2nnc(-c3ccc(F)cc3)n2n1	nt	nt	-14	nt	nt	nt
CC(C)NC(=O)NC(=O)COC(=O)Cc1ccsc1	-7	-5	-7	3194	-1	-2
COC(=O)[C@H](Cc1ccccc1)NC(=O)N1CCCCCC1	4	31	-8	3498	-1	-3
COc1cccc(-c2csc(-n3nc(C)cc3NC(=O)COc3ccc(C)cc3)n2)c1	nt	nt	-4	nt	nt	nt
SMILES	MazEF act	BoNT F protease	PriA SSB inh	Bead autofluor	BoNT-A LC inh2	Anthrax LF prot
COCCn1c(=S)[nH]c2cc(C(=O)N3CCC(C(N)=O)(N4CCCCC4)CC3)ccc2c1=O	-3	3	-23	22116*	3	-7
C=CCOC(=O)C1=C(C)N=C(SCC(=O)Nc2cc(C)ccc2C)C(C#N)C1c1ccccc1OC (configuration not stated)	nt	nt	-1	nt	nt	nt
Cc1nc(-n2nc(-c3ccco3)cc2NC(=O)C2c3ccccc3Oc3ccccc32)[nH]c(=O)c1C	nt	nt	-15	nt	nt	nt
Nc1nc(-c2cccnc2)nn1C(=O)Cc1ccccc1	1	-2	-9	22678*	0	-2
Cc1noc(NS(=O)(=O)c2ccc(N/C=C/C(=O)c3ccncc3)cc2)c1C	-1	0	-28	16425*	?	-2
Cc1ccc(C(O)c2ccc(-n3ccnc3)cc2)cc1 (configuration not stated)	5	17	2	3494	-4	15
NC(Cc1ccc([N+](=O)[O-])cc1)=NOC(=O)Cc1ccc(Cl)cc1	nt	nt	-7	nt	nt	nt
O=C(Nc1nc(-c2ccccn2)cs1)c1n[nH]c2c1CCCCC2	nt	nt	62*	nt	nt	nt
COc1ccccc1-[n+]1c(C)cc(/C=C2\Sc3ccccc3N2C)cc1C	-199	-2	nt	7146	88*	40*
COc1ccc2c(c1)CCCC2(O)CNC(=O)Nc1cccs1 (configuration not stated)	nt	nt	-14	nt	nt	nt
CCOc1ccc(S(=O)(=O)Nc2ccccc2SC)cc1	-6	-4	-11	24042*	-2	-4
C=CCn1c(SCC(=O)OCC)nc2cc(C(=O)NCc3ccco3)ccc2c1=O	3	0	-11	23049*	1	-2
CC1CCN(CC(O)CN2c3ccccc3Sc3ccccc32)CC1 (configuration not stated)	16	7	-9	3739	6	-4
CCOC(=O)c1ccc(NC(=O)c2ccc3nncn3c2)cc1	nt	nt	-2	nt	nt	nt
CCCN1CCCc2cc(CCNS(=O)(=O)c3cc(Cl)ccc3OC)ccc21	nt	nt	56*	nt	nt	nt
CC(=O)Nc1nnc(-c2cccc(C)c2)o1	nt	nt	-8	nt	nt	nt
CCCCC(CC)C(=O)NCCc1ccc(S(N)(=O)=O)cc1 (configuration not stated)	-1	-1	-5	23826*	0	-2
Cc1nc2ccc(NC(=O)c3cccc(C(F)(F)F)c3)cc2o1	5	0	-7	22143*	0	0
COC(=O)c1scc(C)c1N/N=C(\C)c1cc(F)c(Cl)cc1F	-10	-2	nt	16330*	0	-2
COc1ccc(C(=O)C2CCCN(Cc3c(O)cccc3OC)C2)cc1OC (configuration not stated)	8	37*	3	4574	-3	-18
CCOc1ccccc1NC(=O)N1CCN(C(=O)c2cnn3ccccc23)CC1	nt	nt	0	nt	nt	nt
Cc1nn(C)cc1CN(C)C(=O)c1cc2nc(-c3ccco3)cc(C(F)(F)F)n2n1	4	-8	-24	2869	0	1
CC(=O)c1ccc(OCCCC(=O)NC2=NCCS2)cc1	5	-7	-8	23568*	?	-3
CCOC(=O)c1cc2c(C)n(-c3ccc(C)cc3)c(C)c2ccc1=O	5	-2	6	22981*	1	-2
Cc1nc(C)c(C(=O)Nc2ccc(Oc3ccccc3)cc2)o1	0	3	-6	19915*	4	1
CCN(CC)c1ccc2cc(C(=O)Nc3ccccc3)/c(=N/NC(=O)c3ccccc3)oc2c1	nt	nt	-47	nt	nt	nt
CC(=O)N(C)c1ccc(NC(=O)c2ccccc2C(=O)O)cc1	-1	3	-3	21123*	?	-1
